# Many of the other results were omitted from the sample, so hits are more common in it than they were.
# TbREL1 primary = TbREL1 inhibition, primary screen; P86926; TbREL1 RNA ligation, FRET fluorescence; inhibition, % at 9.66 µM; 0.49% of 89,000 active; AID 1117264;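 active = inhibition above the mean inhibition across all screened compounds plus 3 SD, cut at about 11% in these data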;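 note: 0% = plate median of test wells and 100% = NSC42067 control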
# Target sequence (P86926 whole entry, looked up): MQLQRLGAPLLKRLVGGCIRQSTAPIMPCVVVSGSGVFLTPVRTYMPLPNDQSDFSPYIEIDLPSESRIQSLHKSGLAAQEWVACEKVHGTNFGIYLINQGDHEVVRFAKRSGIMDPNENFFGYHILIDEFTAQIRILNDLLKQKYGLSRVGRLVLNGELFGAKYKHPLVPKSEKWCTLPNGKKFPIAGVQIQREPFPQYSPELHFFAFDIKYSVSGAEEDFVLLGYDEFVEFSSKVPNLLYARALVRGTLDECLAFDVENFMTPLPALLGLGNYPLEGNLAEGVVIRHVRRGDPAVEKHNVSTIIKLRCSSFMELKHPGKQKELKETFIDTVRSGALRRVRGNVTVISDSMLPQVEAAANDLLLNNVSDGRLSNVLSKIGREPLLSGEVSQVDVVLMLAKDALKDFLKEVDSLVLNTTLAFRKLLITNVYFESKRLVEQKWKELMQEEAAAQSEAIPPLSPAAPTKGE
# TbREL1 conf = TbREL1 inhibition, confirmation; shares compounds with TbREL1 primary; TbREL1 RNA ligation, FRET fluorescence; inhibition, % at 9.66 µM; 37% of 390 active; AID 1117282;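 active = mean inhibition across replicates above a set limit taken from the earlier primary screen, cut at about 11% in these data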;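 note: 0% = REL1 with substrate and DMSO and 100% = REL1 plus control inhibitor NSC42067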
# * = called active by the depositor.
SMILES,TbREL1 primary,others
O=C(OCc1cn(Cc2ccc(Cl)cc2)nn1)N1CCOCC1,-1,
CC(C)NCCOCCOc1ccc(Cl)cc1Br,2,
C=CCN=C1NC(c2ccccc2C(F)(F)F)C(C(=O)OC)=C(C)N1Cc1ccc(C(F)(F)F)cc1 (stereo not drawn),14*,TbREL1 conf=18*
CN(C)c1ncc(C2=C(Cl)C(=O)C(N3CCCC3)=C(Cl)C2=O)s1,69*,
COCCOc1ccc(C(F)(F)F)cc1NC(=O)CN1C(=O)NC(C)(c2ccc3c(c2)OCO3)C1=O (stereo not drawn),-2,
COC(=O)C1=C(C)N(Cc2ccc(Cl)cc2)C(=S)NC1c1cccc(Br)c1 (stereo not drawn),-3,
CCC(NC(=O)C1CCCN(c2ncccn2)C1)c1ccccc1 (stereo not drawn),-3,
CN(C(=O)c1ccccc1C(=O)OCC(=O)NCc1cccs1)C1CCCCC1,-2,
CC1CCC2(CC1)CCC2NCc1ccc(Br)cc1 (stereo not drawn),0,
CCC(CC)NC(=O)O[C@H]1CC[C@@]23CCCN2C(=O)CCC[C@H]3C1,9,
CC(=O)N1CCN(c2ccc(C(N)=O)cc2[N+](=O)[O-])CC1,6,
FC(F)(F)Oc1ccc(Cn2ccc3ccc(-c4ccc5ccn(Cc6ccc(OC(F)(F)F)cc6)c5c4)cc32)cc1,-1,
O=C(NCCCO)c1ccc2nc(-c3ccco3)c(-c3ccco3)nc2c1,11*,TbREL1 conf=19*
S=c1[nH]nc(-c2cc(-c3ccccc3)n[nH]2)n1/N=C/c1cccc2ccccc12,-3,
Cc1ccccc1CN1CCCCC(NC(=O)c2ccc(-c3ccccc3)cc2)C1=O (stereo not drawn),-3,
N#Cc1cccc(-n2cc(COC(=O)NCCc3ccccc3)nn2)c1,-3,
Cc1ccc(S(=O)(=O)NCC2CN(S(=O)(=O)c3ccc(C)cc3)c3ccccc3C(=O)N2c2ccc(F)cc2)cc1 (stereo not drawn),-4,
CCOc1ccc(-n2c(SCC(=O)Nc3ccccc3-c3ccccc3)nnc2-c2cccs2)cc1,0,
Cc1ccc(-c2cc(NC(=O)Cc3c(C)[nH]c4ccccc34)ccc2Nc2cccnc2)cc1,-3,
O=C(Nc1ccc2ccccc2c1)C1CC2CCC1C2 (stereo not drawn),1,
COC(=O)C1=C(C)N(Cc2ccccc2)C(=NCc2ccc(OC)cc2)N[C@H]1c1ccccc1,10,
CN1CCN(C(=S)Nc2ccc([N+](=O)[O-])cc2)CC1,-2,
COC(=O)C1=C(C)N(Cc2ccccc2)C(=O)N[C@H]1c1cccs1,-1,
Cc1cc(=O)c(C(=O)O)nn1-c1ccccc1[N+](=O)[O-],1,
O=C(NCc1ccc(F)cc1)C1CCCN(c2nc3ccccc3o2)C1 (stereo not drawn),-1,
SMILES,TbREL1 primary,others
COc1ccc(N2CCN(CCCNC(=O)CCOC(C)(C)C)CC2)cc1,-6,
O=C(CSc1nc2ccccc2[nH]1)NN=Cc1ccccc1C(=O)O,5,
CCCCN(C)C(=O)CN1C(=O)C2CCCCN2C(=O)c2ccccc21 (stereo not drawn),6,
CCc1ccc(OCCOCCN2CCN(C)CC2)cc1,16*,TbREL1 conf=8
CC1=C2NC(N)=[N+](Cc3ccc4c(c3)OCO4)CC2NOC1 (stereo not drawn),5,
CC(=O)CCc1ccc(OCCCCN2CCC(Cc3ccccc3)CC2)cc1,1,
CCOc1ccccc1OCC(=O)Nc1ccc(Cl)cc1Cl,-1,
COc1ccc2[nH]c3c(c2c1)CCN[C@]31C(=O)Nc2ccccc21,6,
COC(=O)c1sccc1NC(=O)c1cccc(OC)c1,50*,TbREL1 conf=2
CN1CC(O)([C@H](Cc2ccccc2)NC(=O)OC(C)(C)C)OCC1C(=O)NCc1cccc2ccccc12 (stereo partly drawn),11*,TbREL1 conf=-3
COC(=O)C1=C(C)N(Cc2cccc(C(F)(F)F)c2)C(=NCC2CC2)NC1c1ccccc1C(F)(F)F (stereo not drawn),15*,TbREL1 conf=15*
COC(=O)[C@]12C[C@H](CC(=O)NCC34CC5CC(CC(C5)C3)C4)C(=O)N(CCc3ccc(OC)c(OC)c3)C1=C[C@H](C(C)C)O[C@@H]2C1CC1,-1,
COc1ccc(C(=O)C2CCN(c3ncnc4sccc34)CC2)cc1,6,
Cc1ccc(C[n+]2cc(-c3ccc(Cl)cc3)n3c2CCC3)cc1,8,
COC(=O)C1=C(C)N(Cc2ccc(Br)cc2)C(=S)NC1c1ccc(F)cc1 (stereo not drawn),2,
O=C1CCC[C@H]2C[C@H](NCc3ccc(Cl)cc3)CC[C@]23CCCN13,10,
O=C(Cc1c[nH]c2ccccc12)Nc1ccc(Nc2cccnc2)c(-c2cc(F)cc(F)c2)c1,-1,
COC(=O)[C@]12C[C@H](CC(=O)NCc3cccc(C(F)(F)F)c3)C(=O)N(CCC3=CCCCC3)C1=C[C@H](C1CCCC1)O[C@@H]2C,-1,
C=CC(=O)NC1CCCCN(C(C)C)C1=O (stereo not drawn),0,
CCC[C@H]1[C@@H](OC(=O)NCCc2ccccc2)CC[C@@]23CCCN2C(=O)CCC[C@@H]13,9,
CCNC(=S)NNC(=O)CSc1nnc(-c2ccccc2)n1-c1ccc(Cl)cc1,-6,
COC(=O)[C@]12C[C@H](CC(=O)N3CCC(c4ccccc4)CC3)C(=O)N(Cc3cccc4ccccc34)C1=C[C@H](C(C)C)O[C@@H]2C1CC1,1,
O=C(Cn1nnc(-c2ccc(N3CCOCC3)cc2)n1)c1cccc(F)c1,2,
CCC[C@H]1[C@@H](OC(=O)NCc2ccc(Cl)cc2)CC[C@@]23CCCN2C(=O)CCC[C@@H]13,-3,
N#Cc1ccccc1S(=O)(=O)N1CCN(CC(O)CN2CCOCC2)CC1 (stereo not drawn),20*,TbREL1 conf=11
SMILES,TbREL1 primary,others
O=[N+]([O-])c1ccc2[nH]nc(-c3ccccc3)c2c1,4,
Clc1ccc(-n2c(SCc3cccc4ccccc34)nnc2-c2ccccc2)cc1,-2,
Cc1cc(NC(=O)c2ccc(NS(=O)(=O)c3ccc(F)cc3)cc2)no1,3,
COc1cccc(Cn2ncc3c4sc(S(C)=O)cc4n(C)c3c2=O)c1 (stereo not drawn),4,
COc1ccc(C[C@@H]2CN3C(=NC[C@@H]3C)N2C[C@H](C)NC(=O)CCC2CCCCC2)cc1,6,
CC(C)C[C@H](NC1(C(=O)NCCc2c[nH]c3ccccc23)CCC1)C(=O)NCCCc1ccccc1,-4,
O=C(CNc1ccc2ccccc2c1)N/N=C/c1ccccn1,-7,
COC(=O)C1=C(C)N(Cc2ccc(C(F)(F)F)cc2)C(=NCc2ccc(C(F)(F)F)cc2)NC1c1ccccc1C(F)(F)F (stereo not drawn),17*,TbREL1 conf=24*
CCC(C)NS(=O)(=O)c1ccc(F)c(C(=O)Nc2c(F)cc(F)cc2Br)c1 (stereo not drawn),19*,TbREL1 conf=2
CCCCCCOC(=O)CCn1[nH]c(=O)c2ccccc2c1=O,2,
CCc1ccc(NC(=O)c2cc(C(C)C)on2)cc1,5,
O=C(Nc1nccs1)c1cnccn1,7,
O=c1c2cc3cc4c(cc3nc2ncn1Cc1cccnc1)OCO4,2,
N=C1S/C(=C\c2ccc(-c3ccccc3C(=O)O)o2)C(=O)N1c1ccc2c(c1)OCO2,2,
COC(=O)c1cccc(-c2ccc(C(c3c(C)[nH][nH]c3=O)c3c(C)[nH][nH]c3=O)o2)c1,15*,TbREL1 conf=9
CCn1c2ccccc2c2cc(NC(=O)COC(=O)c3cccc(F)c3)ccc21,-3,
CN(C)CCCN(C(=O)c1ccc(S(=O)(=O)N2CCc3ccccc32)cc1)c1nc2ccc(F)cc2s1,12*,TbREL1 conf=8
